Results from PubChem BioAssay AID1159580 (chemical genetic matrix, 2015).
Where “and” joins values, the source holds several entries; their conditions need not be identical. Equal entries are not always repeated. Out of some 5,500 compounds screened, about 2,000 (36%) were called active. Inconclusive results (about 18%) are left out. No stated cut-off is given here; in the data, active means normalized growth mostly below about 0.91 (no sharp cut-off); inconclusive means no clear call, values can overlap the other calls; inactive means mostly above about 0.92. The list shows a part of the results.

Experiment: chemical genetic growth profiling, strain panel (AID 1159580);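 further: tested at 20 µM; growth read once vehicle control cultures reached saturation at 30 °C; 1 = growth at the plate median or of vehicle wells; lower values mean less growth of the strain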
Conditions: S. cerevisiae deletion strains, growth OD

Measured: normalized growth

COS(C)(=O)=O
inactive: locus YAL013W, strain DEP1, active compounds read low 1 | locus YAL021C, strain ccr4, active compounds read low 0.997 | locus YAL026C, strain drs2, active compounds read low 1 | locus YAL030W, strain snc1, active compounds read low 0.996 | locus YBL061C, strain skt5, active compounds read low 0.992 | locus YBR009C, strain hhf1, active compounds read low 1 | locus YBR021W, strain FUR4, active compounds read low 1 | locus YBR023C, strain chs3, active compounds read low 0.994 | locus YBR171W, strain sec66, active compounds read low 0.978 | locus YBR229C, strain ROT2, active compounds read low 1.01 | locus YBR231C, strain swc5, active compounds read low 0.969 | locus YBR279W, strain paf1, active compounds read low 1 | locus YCL011C, strain gbp2, active compounds read low 1.02 | locus YCL016C, strain dcc1, active compounds read low 1 | locus YCL029C, strain bik1, active compounds read low 1.02 | locus YCL069W, strain vba3, active compounds read low 1 | locus YCR088W, strain abp1, active compounds read low 0.993 | locus YDL005C, strain med2, active compounds read low 0.979 | locus YDL035C, strain GPR1, active compounds read low 1.02 | locus YDL040C, strain nat1, active compounds read low 0.993 | locus YDL074C, strain BRE1, active compounds read low 0.986 | locus YDL101C, strain DUN1, active compounds read low 1 | locus YDL134C, strain PPH21, active compounds read low 1 | locus YDL185W, strain tfp1, active compounds read low 1.01 | locus YDL192W, strain arf1, active compounds read low 1.01 | locus YDR001C, strain nth1, active compounds read low 0.997 | locus YDR069C, strain doa4, active compounds read low 1.01 | locus YDR101C, strain arx1, active compounds read low 1.01 | locus YDR137W, strain rgp1, active compounds read low 1.02 | locus YDR150W, strain NUM1, active compounds read low 1 | locus YDR159W, strain sac3, active compounds read low 0.944 | locus YDR162C, strain NBP2, active compounds read low 0.993 | locus YDR195W, strain ref2 0.948 | locus YDR297W, strain sur2, active compounds read low 0.982 | locus YDR318W, strain mcm21, active compounds read low 1.03 | locus YDR334W, strain swr1, active compounds read low 0.988 | locus YDR335W, strain msn5, active compounds read low 1 | locus YDR388W, active compounds read low 1.01 | locus YDR392W, strain spt3, active compounds read low 0.947 | locus YDR502C, strain sam2, active compounds read low 0.994 | locus YEL003W, strain gim4, active compounds read low 0.989 | locus YEL037C, strain rad23, active compounds read low 1 | locus YEL061C, strain CIN8 (second series), active compounds read low 0.998 | locus YEL061C, strain CIN8, active compounds read low 1.01 | locus YER015W, strain faa2, active compounds read low 1.02 | locus YER016W, strain bim1, active compounds read low 0.98 | locus YER110C, active compounds read low 1.02 | locus YER111C, strain swi4, active compounds read low 0.998 | locus YER155C, strain BEM2 (second series), active compounds read low 0.976 | locus YER155C, strain BEM2, active compounds read low 1.01 | locus YER167W, strain BCK2, active compounds read low 1.02 | locus YFR010W, strain ubp6, active compounds read low 0.995 | locus YGL078C, strain dbp3, active compounds read low 0.999 | locus YGL086W, strain mad1, active compounds read low 1.02 | locus YGL167C, strain pmr1, active compounds read low 0.997 | locus YGL173C, strain kem1, active compounds read low 1 | locus YGL227W, strain vid30, active compounds read low 0.978 | locus YGL240W, strain doc1, active compounds read low 0.957 | locus YGL248W, strain PDE1, active compounds read low 1 | locus YGL253W, strain hxk2, active compounds read low 1 | locus YGR078C, strain PAC10, active compounds read low 0.986 | locus YGR135W, strain pre9, active compounds read low 0.966 | locus YGR229C, strain SMI1, active compounds read low 0.993 | locus YGR252W, strain gcn5, active compounds read low 1.02 | locus YHR013C, strain ard1, active compounds read low 1 | locus YHR027C, strain rpn1, active compounds read low 0.983 | locus YHR030C, strain SLT2, active compounds read low 1.01 and 1 | locus YHR079C, strain IRE1 (second series), active compounds read low 1.02 | locus YHR079C, strain IRE1, active compounds read low 0.999 | locus YHR094C, strain hxt1, active compounds read low 1.02 | locus YHR129C, strain ARP1, active compounds read low 1.01 | locus YHR142W, strain chs7, active compounds read low 1.01 | locus YHR200W, strain rpn10, active compounds read low 1.02 | locus YIL066C, strain RNR3, active compounds read low 1.04 | locus YIL073C, strain SPO22, active compounds read low 1.09 | locus YIL125W, strain kgd1, active compounds read low 1.02 | locus YIR030C, strain dcg1, active compounds read low 1.02 | locus YJL092W, strain hpr5, active compounds read low 1 | locus YJL095W, strain BCK1 (second series), active compounds read low 0.995 | locus YJL095W, strain BCK1, active compounds read low 1 | locus YJL115W, strain asf1, active compounds read low 0.982 | locus YJL129C, strain trk1, active compounds read low 0.971 | locus YJL134W, strain LCB3, active compounds read low 1.01 | locus YJL154C, strain vps35, active compounds read low 0.988 | locus YJL164C, strain tpk1, active compounds read low 0.996 | locus YJL166W, strain qcr8, active compounds read low 1 | locus YJL168C, strain set2, active compounds read low 1.02 | locus YJL187C, strain SWE1 (second series), active compounds read low 1 | locus YJL187C, strain SWE1, active compounds read low 0.992 | locus YJR043C, strain POL32, active compounds read low 1.03 | locus YJR066W, strain TOR1, active compounds read low 0.974
